Data from the supplement of paper PMC10849652.
About 7,900 targets were measured; listed, in parts, are those with a hit and a random draw of the rest. About 0.6% of all pairs of compound and target were hits.

Key:
Experiment in all cases: log2 fold change, soluble protein after heating vs DMSO (PISA); higher = thermal stabilisation; K562 cells, 10 uM, 30 min; active = over 0.2 and 3.5 SD of the protein, either way, in both replicates (recomputed)
[1] = compound: CC1=C(C=C(C=C1)NC(=O)C2=CC(=CC=C2)C(C)(C)C#N)NC3=CC4=C(C=C3)N=CN(C4=O)C
Method in brief: (§1)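 K562 cells at 2×10^6 cells/mL were exposed to 10 μM compound for 30 min, then aliquots were heated for 3 min across 48°C-58°C, pooled, and extracted in PBS containing 0.5% NP-40 at 4°C. The supernatant after 21,000xg for 90 min was taken as soluble protein and measured by TMTpro 16plex LC-MS/MS with channel sums equalised. Thermal stability is reported relative to control samples, with values from duplicates. Fold changes are given on a log2 scale.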

[2] = compound: CC1=C(C=C(C=C1)NC(=O)C2=CC(=CC=C2)N(C)C)NC(=O)C3=CC=C(C=C3)O
Method in brief: as §1

[3] = compound: CC1=CC=C(C=C1)SC2=C3C=C(SC3=CN=C2)C(=O)N
Method in brief: as §1

[4] = compound: CC1=NC(=CC=C1)C2=C(N=C(N2)C(C)(C)C)C3=CC4=NC=CN=C4C=C3
Method in brief: as §1

Nexturastat A = compound: CCCCN(Cc1ccc(C(=O)NO)cc1)C(=O)Nc1ccccc1 [Nexturastat A]
Method in brief: as §1

vemurafenib = compound: CCCS(=O)(=O)Nc1ccc(F)c(C(=O)c2c[nH]c3ncc(-c4ccc(Cl)cc4)cc23)c1F [vemurafenib]
Method in brief: as §1

[5] = compound: CCCS(=O)(=O)Nc1ccc(F)c(C(=O)c2c[nH]c3ncc(Cl)cc23)c1F
Method in brief: as §1

[6] = compound: CCCc1cc(C)[nH]c(=O)c1CNC(=O)c1cc(-c2ccnc(N3CCN(C)CC3)c2)cc2c1cnn2C(C)C
Method in brief: as §1

givinostat = compound: CCN(CC)Cc1ccc2cc(COC(=O)Nc3ccc(C(=O)NO)cc3)ccc2c1 [givinostat]
Method in brief: as §1

barasertib = compound: CCN(CCCOc1ccc2c(Nc3cc(CC(=O)Nc4cccc(F)c4)[nH]n3)ncnc2c1)CCOP(=O)(O)O [barasertib]
Method in brief: as §1

[7] = compound: CC[C@@H]1C(=O)N(C)c2cnc(Nc3ccc(C(=O)NC4CCN(C)CC4)cc3OC)nc2N1C1CCCC1
Method in brief: as §1

volasertib = compound: CC[C@@H]1C(=O)N(C)c2cnc(Nc3ccc(C(=O)N[C@H]4CC[C@H](N5CCN(CC6CC6)CC5)CC4)cc3OC)nc2N1C(C)C [volasertib]
Method in brief: as §1

[8] = compound: CC[C@H](C)N1C=C(C2=C(C=C(C=C21)C3=CN=C(C=C3)N4CCNCC4)C(=O)NCC5=C(C=C(NC5=O)C)C)C
Method in brief: as §1

epoxomicin = compound: CC[C@H](C)[C@@H](C(=O)N[C@@H]([C@@H](C)O)C(=O)N[C@@H](CC(C)C)C(=O)[C@]1(CO1)C)NC(=O)[C@H]([C@@H](C)CC)N(C)C(=O)C [epoxomicin]
Method in brief: as §1

[9] = compound: CCn1c(C(=O)N(C2CC2)C2CC2)cc2c3c(ncn3C)c(Nc3cc(C)n(C)n3)nc21
Method in brief: as §1

[10] = compound: CCn1cc(-c2ccnc3[nH]c(-c4cccc(CN(C)C)c4)cc23)c(-c2ccc(NC(=O)N(C)C)cc2)n1
Method in brief: as §1

[11] = compound: CN(C)CC(=O)Nc1ccc2[nH]c(=O)c3ccccc3c2c1
Method in brief: as §1

rosiglitazone = compound: CN(CCOC1=CC=C(C=C1)C[C@H]2C(=O)NC(=O)S2)C3=CC=CC=N3 (racemic) [rosiglitazone]
Method in brief: as §1

[12] = compound: CN1C2=C(C3=C1C(=O)N(N=C3)CC4=CC(=CC=C4)N)SC(=C2)S(=O)C
Method in brief: as §1

[13] = compound: CN1CCC(CNc2ccc3ncc(-c4cccc(OC(F)(F)F)c4)n3n2)CC1
Method in brief: as §1

Measured: log2 fold change

IDI1 isoform 2 (UniProt Q13907)
UniProt Q13907, sequence (Q13907 whole entry, looked up): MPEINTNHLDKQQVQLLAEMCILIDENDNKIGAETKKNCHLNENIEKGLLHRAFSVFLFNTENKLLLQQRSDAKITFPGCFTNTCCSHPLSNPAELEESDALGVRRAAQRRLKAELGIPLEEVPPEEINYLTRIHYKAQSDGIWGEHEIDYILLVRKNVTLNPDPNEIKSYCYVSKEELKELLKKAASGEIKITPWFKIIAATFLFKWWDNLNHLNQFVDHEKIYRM
inactive: [1] -0.017 | [2] -0.007 | [3] -0.015 | [4] 0.003 | Nexturastat A -0.082 | vemurafenib 0.005 | [5] -0.029 | [6] -0.185 | givinostat -0.219 | barasertib 0.024 | [7] 0.055 | volasertib 0.127 | [8] -0.05 | epoxomicin -0.079 | [9] -0.008 | [10] -0.081 | [11] -0.065 | rosiglitazone -0.01 | [12] -0.004 | [13] -0.005

FOXK1 (UniProt P85037)
UniProt P85037, sequence (P85037 whole entry, looked up): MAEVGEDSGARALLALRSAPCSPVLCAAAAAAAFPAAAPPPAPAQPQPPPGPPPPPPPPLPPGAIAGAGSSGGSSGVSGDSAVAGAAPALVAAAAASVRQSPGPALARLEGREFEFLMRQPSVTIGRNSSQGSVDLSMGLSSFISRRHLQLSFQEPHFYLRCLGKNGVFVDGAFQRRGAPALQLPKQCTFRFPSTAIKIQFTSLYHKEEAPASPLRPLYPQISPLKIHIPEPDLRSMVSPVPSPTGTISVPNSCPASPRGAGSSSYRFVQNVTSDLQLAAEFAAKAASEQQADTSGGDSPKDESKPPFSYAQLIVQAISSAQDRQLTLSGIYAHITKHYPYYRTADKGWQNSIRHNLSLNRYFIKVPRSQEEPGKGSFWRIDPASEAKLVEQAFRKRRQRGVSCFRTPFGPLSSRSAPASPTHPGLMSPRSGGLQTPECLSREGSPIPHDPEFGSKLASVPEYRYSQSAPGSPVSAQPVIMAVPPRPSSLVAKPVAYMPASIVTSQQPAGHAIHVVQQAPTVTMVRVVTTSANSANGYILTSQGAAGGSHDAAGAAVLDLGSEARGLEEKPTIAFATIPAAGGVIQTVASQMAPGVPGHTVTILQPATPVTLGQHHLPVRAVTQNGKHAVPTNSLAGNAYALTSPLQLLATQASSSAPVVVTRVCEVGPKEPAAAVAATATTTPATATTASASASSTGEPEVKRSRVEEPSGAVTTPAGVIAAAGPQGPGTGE
inactive: [1] 0.323 | [2] -0.01 | [3] -0.362 | [4] -0.063 | Nexturastat A -0.091 | vemurafenib 0.097 | [5] 0.182 | [6] -0.129 | givinostat -0.025 | barasertib -0.221 | [7] 0.429 | volasertib -0.017 | [8] 0.035 | epoxomicin 0.027 | [9] -0.094 | [10] 0.041 | [11] -0.001 | rosiglitazone -0.077 | [12] -0.289 | [13] 0.456

HNRNPH1 (UniProt P31943)
UniProt P31943, sequence (P31943 whole entry, looked up): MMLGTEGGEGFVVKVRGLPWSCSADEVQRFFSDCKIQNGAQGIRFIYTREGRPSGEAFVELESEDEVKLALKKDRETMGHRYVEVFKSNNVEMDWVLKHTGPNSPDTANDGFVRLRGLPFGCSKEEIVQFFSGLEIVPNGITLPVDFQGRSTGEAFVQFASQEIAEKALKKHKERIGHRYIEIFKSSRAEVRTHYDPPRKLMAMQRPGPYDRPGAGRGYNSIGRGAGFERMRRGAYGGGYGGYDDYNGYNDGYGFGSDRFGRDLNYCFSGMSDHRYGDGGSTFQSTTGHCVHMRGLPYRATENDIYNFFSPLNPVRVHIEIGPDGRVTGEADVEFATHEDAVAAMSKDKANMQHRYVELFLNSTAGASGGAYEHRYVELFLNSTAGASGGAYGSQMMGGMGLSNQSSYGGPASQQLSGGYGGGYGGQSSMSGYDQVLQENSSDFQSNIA
active: volasertib -0.583
inactive: [1] 0.077 | [2] -0.044 | [3] 0.005 | [4] 0.047 | Nexturastat A 0.201 | vemurafenib 0.086 | [5] 0.144 | [6] 0.029 | givinostat 0.115 | barasertib 0.05 | [7] -0.124 | [8] 0.1 | epoxomicin 0.018 | [9] -0.192 | [10] -0.025 | [11] 0.072 | rosiglitazone 0.025 | [12] 0.083 | [13] -0.247

HRAS (UniProt P01112)
UniProt P01112, sequence (P01112 whole entry, looked up): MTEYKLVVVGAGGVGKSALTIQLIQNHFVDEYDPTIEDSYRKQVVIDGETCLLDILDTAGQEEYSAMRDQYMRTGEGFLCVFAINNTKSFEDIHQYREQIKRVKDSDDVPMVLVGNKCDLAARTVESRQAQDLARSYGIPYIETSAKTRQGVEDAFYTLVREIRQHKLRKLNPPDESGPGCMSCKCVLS
inactive: [1] -0.042 | [2] -0.065 | [3] -0.031 | [4] 0.096 | Nexturastat A 0.147 | vemurafenib 0.064 | [5] -0.083 | [6] 0.089 | givinostat -0.065 | barasertib 0.063 | [7] -0.014 | volasertib 0.057 | [8] -0.028 | epoxomicin 0.104 | [9] 0.007 | [10] -0.082 | [11] -0.125 | rosiglitazone -0.159 | [12] -0.033 | [13] 0.048

FYB1 isoform 3 (UniProt O15117)
inactive: [1] 0.073 | [2] 0.063 | [3] 0.093 | [4] 0.051 | Nexturastat A 0.011 | vemurafenib -0.009 | [5] 0.169 | [6] -0.03 | givinostat 0.066 | barasertib 0.052 | [7] -0.018 | volasertib -0.201 | [8] 0.263 | epoxomicin 0.052 | [9] -0.057 | [10] -0.008 | [11] 0.019 | rosiglitazone 0.115 | [12] -0.068 | [13] -0.246

GTF3C4 (UniProt Q9UKN8)
UniProt Q9UKN8, sequence (Q9UKN8 whole entry, looked up): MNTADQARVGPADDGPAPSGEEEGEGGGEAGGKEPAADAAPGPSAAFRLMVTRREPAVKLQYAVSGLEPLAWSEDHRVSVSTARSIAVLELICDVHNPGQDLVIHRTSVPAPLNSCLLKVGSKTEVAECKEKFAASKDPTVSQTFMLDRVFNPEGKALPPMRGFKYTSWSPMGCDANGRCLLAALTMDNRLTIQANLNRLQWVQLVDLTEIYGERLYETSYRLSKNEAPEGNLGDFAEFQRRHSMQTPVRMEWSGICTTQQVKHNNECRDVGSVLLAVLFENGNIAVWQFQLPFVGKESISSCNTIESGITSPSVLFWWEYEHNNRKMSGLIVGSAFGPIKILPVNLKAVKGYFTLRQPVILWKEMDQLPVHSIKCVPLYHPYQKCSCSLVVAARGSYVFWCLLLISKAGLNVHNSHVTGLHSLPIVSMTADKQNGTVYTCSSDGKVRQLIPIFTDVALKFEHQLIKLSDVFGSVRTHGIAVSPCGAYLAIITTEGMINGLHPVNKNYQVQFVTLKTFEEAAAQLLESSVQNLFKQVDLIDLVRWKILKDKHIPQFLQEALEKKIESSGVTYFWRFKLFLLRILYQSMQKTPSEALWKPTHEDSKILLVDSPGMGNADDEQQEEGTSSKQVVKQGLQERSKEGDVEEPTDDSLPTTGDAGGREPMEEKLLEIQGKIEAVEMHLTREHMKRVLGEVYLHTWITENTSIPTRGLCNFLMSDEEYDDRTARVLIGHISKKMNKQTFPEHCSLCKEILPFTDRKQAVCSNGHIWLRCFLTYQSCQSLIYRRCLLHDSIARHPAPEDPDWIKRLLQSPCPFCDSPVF
inactive: [1] -0.025 | [2] -0.027 | [3] 0.038 | [4] 0.008 | Nexturastat A -0.052 | vemurafenib 0.032 | [5] 0.045 | [6] 0.033 | givinostat -0.007 | barasertib 0.003 | [7] -0.002 | [8] 0.001 | epoxomicin -0.001 | [9] -0.003 | [10] -0.003 | [11] -0.024 | rosiglitazone 0.012 | [12] 0.007 | [13] 0
active: volasertib -0.263

GTF2B (UniProt Q00403)
UniProt Q00403, sequence (Q00403 whole entry, looked up): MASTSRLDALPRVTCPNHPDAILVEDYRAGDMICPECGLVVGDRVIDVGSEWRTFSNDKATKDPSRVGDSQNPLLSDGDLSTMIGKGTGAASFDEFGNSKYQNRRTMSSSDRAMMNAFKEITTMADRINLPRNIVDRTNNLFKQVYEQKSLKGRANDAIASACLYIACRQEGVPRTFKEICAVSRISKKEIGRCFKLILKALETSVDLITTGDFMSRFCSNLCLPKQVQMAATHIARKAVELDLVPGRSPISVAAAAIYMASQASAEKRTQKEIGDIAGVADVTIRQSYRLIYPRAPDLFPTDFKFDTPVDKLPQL
active: volasertib -0.323
inactive: [1] -0.018 | [2] -0.092 | [3] 0.097 | [4] 0.097 | Nexturastat A -0.031 | vemurafenib 0.104 | [5] 0.167 | [6] 0.017 | givinostat 0.058 | barasertib 0.044 | [7] -0.076 | [8] 0.091 | epoxomicin 0.096 | [9] -0.04 | [10] -0.015 | [11] 0.147 | rosiglitazone 0.083 | [12] -0.002 | [13] -0.193

GNG5 (UniProt P63218)
UniProt P63218, sequence (P63218 whole entry, looked up): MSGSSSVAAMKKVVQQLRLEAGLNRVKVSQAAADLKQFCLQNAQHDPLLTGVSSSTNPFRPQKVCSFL
active: epoxomicin 0.556
inactive: [1] 0.147 | [2] -0.17 | [3] -0.02 | [4] 0.074 | Nexturastat A 0.068 | vemurafenib 0.038 | [5] 0.004 | [6] 0.022 | givinostat -0.063 | barasertib -0.064 | [7] 0.105 | volasertib 0.033 | [8] -0.117 | [9] 0.059 | [10] 0.004 | [11] -0.07 | rosiglitazone -0.045 | [12] -0.014 | [13] 0.144

HOMER1 (UniProt Q86YM7)
UniProt Q86YM7, sequence (Q86YM7 whole entry, looked up): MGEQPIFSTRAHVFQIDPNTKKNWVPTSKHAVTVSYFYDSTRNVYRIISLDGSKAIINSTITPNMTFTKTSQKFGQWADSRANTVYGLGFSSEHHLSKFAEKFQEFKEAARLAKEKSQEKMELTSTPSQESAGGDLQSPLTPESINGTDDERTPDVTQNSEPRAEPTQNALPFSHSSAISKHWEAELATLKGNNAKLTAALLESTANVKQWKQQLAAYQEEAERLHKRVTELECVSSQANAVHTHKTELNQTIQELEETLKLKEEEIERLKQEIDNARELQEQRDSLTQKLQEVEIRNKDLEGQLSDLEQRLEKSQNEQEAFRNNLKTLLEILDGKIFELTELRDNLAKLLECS
inactive: [1] -0.049 | [2] -0.059 | [3] -0.009 | [4] 0.125 | Nexturastat A -0.138 | vemurafenib -0.021 | [5] 0.071 | [6] 0.085 | givinostat 0.007 | barasertib 0.036 | [7] -0.018 | volasertib 0.024 | [8] -0.099 | epoxomicin 0.006 | [9] 0.017 | [10] -0.025 | [11] 0.018 | rosiglitazone -0.011 | [12] -0.018 | [13] 0.033

HDAC6 (UniProt Q9UBN7)
inactive: [1] 0.016 | [2] -0.041 | [3] 0.022 | [4] -0.091 | vemurafenib 0.004 | [5] -0.018 | [6] -0.015 | barasertib 0 | [7] 0.013 | volasertib 0.005 | [8] 0.014 | epoxomicin -0.069 | [9] -0.074 | [10] -0.157 | [11] 0.068 | rosiglitazone -0.065 | [12] 0.058 | [13] -0.04
active: Nexturastat A 0.522 | givinostat 1.03

GTF2H3 (UniProt Q13889)
UniProt Q13889, sequence (Q13889 whole entry, looked up): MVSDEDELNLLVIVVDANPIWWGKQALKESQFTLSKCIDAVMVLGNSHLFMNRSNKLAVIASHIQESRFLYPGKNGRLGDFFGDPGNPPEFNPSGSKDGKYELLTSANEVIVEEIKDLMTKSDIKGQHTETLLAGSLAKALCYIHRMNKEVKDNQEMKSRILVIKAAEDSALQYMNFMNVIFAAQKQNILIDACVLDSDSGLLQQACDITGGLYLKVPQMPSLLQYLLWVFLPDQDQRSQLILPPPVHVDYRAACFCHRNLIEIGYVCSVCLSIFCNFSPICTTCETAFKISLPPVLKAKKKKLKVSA
active: [13] -0.34
inactive: [1] -0.094 | [2] -0.008 | [3] -0.024 | [4] 0 | Nexturastat A 0.016 | vemurafenib -0.081 | [5] -0.021 | [6] -0.112 | givinostat 0.068 | barasertib -0.042 | [7] 0.004 | volasertib -0.122 | [8] 0.066 | epoxomicin -0.099 | [9] -0.035 | [10] 0.115 | [11] 0.052 | rosiglitazone -0.046 | [12] 0.027

FKBP4 (UniProt Q02790)
UniProt Q02790, sequence (Q02790 whole entry, looked up): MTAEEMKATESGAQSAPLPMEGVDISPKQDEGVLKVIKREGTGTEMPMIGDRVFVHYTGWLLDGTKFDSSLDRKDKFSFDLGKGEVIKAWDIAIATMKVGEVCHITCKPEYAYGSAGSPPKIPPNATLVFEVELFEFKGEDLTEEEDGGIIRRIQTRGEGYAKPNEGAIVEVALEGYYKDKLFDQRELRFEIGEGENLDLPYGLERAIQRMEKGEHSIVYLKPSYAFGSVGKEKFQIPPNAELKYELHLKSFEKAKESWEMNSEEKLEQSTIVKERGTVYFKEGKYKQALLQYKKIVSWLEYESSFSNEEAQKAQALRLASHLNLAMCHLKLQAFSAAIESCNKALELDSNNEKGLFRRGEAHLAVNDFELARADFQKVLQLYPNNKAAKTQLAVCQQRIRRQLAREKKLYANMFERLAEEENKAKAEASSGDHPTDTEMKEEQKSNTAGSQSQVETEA
inactive: [1] 0.032 | [2] -0.037 | [3] 0.015 | [4] 0.045 | Nexturastat A -0.027 | vemurafenib 0.032 | [5] 0.06 | [6] -0.009 | givinostat 0.012 | barasertib 0.013 | [7] -0.066 | volasertib -0.136 | [8] 0.07 | epoxomicin 0.033 | [9] -0.01 | [10] -0.051 | [11] 0.019 | rosiglitazone 0.042 | [12] -0.04 | [13] -0.119

HTATIP2 isoform 3 (UniProt Q9BUP3)
UniProt Q9BUP3, sequence (Q9BUP3 whole entry, looked up): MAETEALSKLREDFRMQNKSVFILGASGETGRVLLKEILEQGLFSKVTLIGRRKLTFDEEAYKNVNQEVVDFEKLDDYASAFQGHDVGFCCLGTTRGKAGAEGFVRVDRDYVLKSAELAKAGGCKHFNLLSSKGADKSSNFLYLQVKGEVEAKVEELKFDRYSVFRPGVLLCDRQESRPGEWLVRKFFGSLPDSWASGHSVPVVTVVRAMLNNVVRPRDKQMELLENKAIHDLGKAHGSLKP
inactive: [1] 0.065 | [2] -0.093 | [3] 0.011 | [4] -0.007 | Nexturastat A -0.14 | vemurafenib 0.057 | [5] 0.039 | [6] 0.059 | givinostat 0.012 | barasertib 0.041 | [7] -0.029 | volasertib -0.168 | [8] 0.035 | epoxomicin 0.008 | [9] 0.02 | [10] -0.013 | [11] 0.009 | rosiglitazone -0.025 | [12] -0.016 | [13] -0.148

GLUL (UniProt P15104)
UniProt P15104, sequence (P15104 whole entry, looked up): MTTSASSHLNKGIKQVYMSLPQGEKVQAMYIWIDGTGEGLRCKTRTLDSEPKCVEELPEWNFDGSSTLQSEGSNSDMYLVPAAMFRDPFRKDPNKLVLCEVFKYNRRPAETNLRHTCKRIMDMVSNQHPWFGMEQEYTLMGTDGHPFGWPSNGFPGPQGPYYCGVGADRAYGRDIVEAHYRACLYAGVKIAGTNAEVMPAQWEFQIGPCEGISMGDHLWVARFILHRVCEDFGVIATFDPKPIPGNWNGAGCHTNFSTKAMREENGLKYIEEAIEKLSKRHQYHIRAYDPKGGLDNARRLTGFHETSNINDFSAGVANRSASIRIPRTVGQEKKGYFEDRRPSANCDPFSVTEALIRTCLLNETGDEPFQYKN
inactive: [1] -0.008 | [2] -0.003 | [3] 0.055 | [4] -0.013 | Nexturastat A -0.02 | vemurafenib -0.04 | [5] -0.084 | [6] -0.016 | givinostat -0.082 | barasertib 0.004 | [7] 0.049 | volasertib 0.113 | [8] -0.041 | epoxomicin 0.081 | [9] 0.045 | [10] 0.014 | [11] -0.032 | rosiglitazone -0.022 | [12] -0.032 | [13] 0.017

GMEB2 (UniProt Q9UKD1)
inactive: [1] 0.038 | [2] -0.033 | [3] 0.041 | [4] -0.066 | Nexturastat A 0.09 | vemurafenib 0.012 | [5] 0.041 | [6] -0.088 | givinostat 0.087 | barasertib 0.029 | [7] 0.05 | [8] 0.062 | epoxomicin 0.156 | [9] -0.059 | [10] -0.048 | [11] 0.018 | rosiglitazone 0.145 | [12] -0.03 | [13] -0.075
active: volasertib -0.282

HDDC2 (UniProt Q7Z4H3)
UniProt Q7Z4H3, sequence (Q7Z4H3 whole entry, looked up): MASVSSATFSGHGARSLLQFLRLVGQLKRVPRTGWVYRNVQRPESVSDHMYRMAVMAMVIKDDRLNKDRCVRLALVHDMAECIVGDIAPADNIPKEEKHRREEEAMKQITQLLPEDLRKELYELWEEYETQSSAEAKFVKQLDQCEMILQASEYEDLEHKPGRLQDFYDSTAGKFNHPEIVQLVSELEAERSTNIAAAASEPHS
inactive: [1] 0.009 | [2] -0.03 | [3] 0.014 | [4] 0.029 | Nexturastat A -0.139 | vemurafenib 0.004 | [5] 0.034 | [6] -0.018 | givinostat -0.067 | barasertib -0.022 | [7] 0.008 | volasertib 0.08 | [8] 0.014 | epoxomicin -0.006 | [9] 0.034 | [10] -0.063 | [11] 0.025 | rosiglitazone 0.035 | [12] -0.102 | [13] -0.066
